Five compounds from PubChem BioAssay can be followed below.

Structures are written as SMILES. Values joined by “and” are separate entries in the source; they are usually repeats but may differ in a detail not shown here. Identical values can stand only once. Active and inactive are the calls of the source.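 Rule for the calls, unless noted: active = thallium flux through the channel raised or lowered by more than 3 SD from vehicle-only wells, actives on both sides; inactive = the rest.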

One assay has as its system F380Y. Kind of assay: BK channel mutant inhibitors and activators – cell-based, U2OS BacMam, thallium flux, beta subunits, selectivity assay, profiling panel (AID 1259406).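 Note: initial slope of Thallos dye fluorescence rise after thallium is added; log ratio against the mean of 0.3% DMSO vehicle wells on the same plate.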 The conditions noted are these: U2OS BacMam BK variants, at 30 µM.
The subject of another assay is F380Y/beta1. Described as above. The conditions noted are these: U2OS BacMam BK variants, at 30 µM.
In a further assay the test system is F380Y/beta2Delta. The assay is described as above. The conditions noted are these: U2OS BacMam BK variants, at 30 µM.
Another assay relates to F380Y/beta4. The assay is described as above. The conditions noted are these: U2OS BacMam BK variants, at 30 µM.
Assay [1] has as its target Calcium-activated potassium channel subunit alpha-1 (Homo sapiens) + Leucine-rich repeat-containing protein 26 (Homo sapiens) (UniProt Q12791+Q2I0M4). Described as above. Conditions: U2OS BacMam BK variants, F380Y/Slo1WT/gamma1, at 30 µM.
A further assay concerns R275C. The description is as above. The conditions noted are these: U2OS BacMam BK variants, at 30 µM.
The next assay deals with R275C/beta1. The assay is described as above. Conditions: U2OS BacMam BK variants, at 30 µM.
In another assay the test system is R275C/beta2Delta. Described as above. The conditions noted are these: U2OS BacMam BK variants, at 30 µM.
The subject of the next assay is R275C/beta4. Described as above. The conditions noted are these: U2OS BacMam BK variants, at 30 µM.
The test system of another assay is R275C/Slo1WT/beta2. The assay is described as above. Conditions: U2OS BacMam BK variants, at 30 µM.
A short description of assay [2]: P. berghei load reduction in hepatocytes – cell-based, HepG2, luciferase luminescence, HepG2 viability, primary screen (AID 624349; in the data active = parasite load remaining mostly below about 12%, no sharp cut-off; inactive = mostly above about 10%;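 note: 100% = mean of DMSO negative control wells on the same plate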). Conditions: P. berghei liver stage in HepG2, luciferase luminescence, concentration not given here; parasite load remaining: stronger effect = lower value; viability: measured here: HepG2 viability without parasites.
Assay [3] is described as follows: signal quenchers or enhancers, Cy5 substrate/SSB – biochemical, NIH Clinical Collection, E. coli SSB, artefact control for HCV NS3 helicase inhibitor project (AID 743268; call rule not given here). Conditions: Cy5-oligo bound E. coli SSB, fluorescence interference.
In assay [4] the test system is Hepatitis C virus NS3 helicase. Kind of assay: blockers of NS3h binding to DNA – biochemical, fluorescence polarization, NIH Clinical Collection, primary screen (AID 743270; call rule not given here). Conditions: NS3 helicase binding to Cy5-dT15 DNA, stronger effect = higher value, concentration not given here.
The target in assay [5] is Single-stranded DNA-binding protein (Escherichia coli (strain K12)) (UniProt P0AGE0). Kind of assay: SSB-ssDNA binding inhibitors – biochemical, fluorescence polarization, NIH Clinical Collection, counter-screen for HCV NS3 helicase inhibitor project (AID 743271; in the data active = inhibition above about 28%). The conditions noted are these: E. coli SSB-DNA binding, stronger effect = higher value, concentration not given here.
The nature of assay [6]: compounds distorting NS3 helicase fluorescence signal – biochemical, NIH Clinical Collection, artefact control for HCV NS3 helicase inhibitor project (AID 743272; call rule not given here;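 note: HCV NS3 helicase with a Cy5 labelled single stranded DNA probe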). Conditions: fluorescence interference counterscreen, HCV NS3 helicase assay; stronger effect = lower value.
A short description of assay [7]: modulation of C. elegans fzo-1 (AID 1259413; call rule not given here;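 note: fzo-1 mutant C. elegans worms in liquid wells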). Conditions: C. elegans fzo-1 modulator screen, mean read-out; stronger effect = higher value.
Assay [8] in a line: viability loss with induced miR-34 in A549 – imaging, A549 dox-inducible miR-34, nuclei and caspase counts, primary screen (AID 1347080;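 active = compounds whose cell count with miR-34 switched on is under 0.7 times the count with it off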). Conditions: A549 miR-34 inducible, Hoechst nuclei count, 48 h.

Chain of Calcium-activated potassium channel subunit alpha-1 (Homo sapiens) + Leucine-rich repeat-containing protein 26 (Homo sapiens) (Q2I0M4 whole entry, looked up, one chain of several): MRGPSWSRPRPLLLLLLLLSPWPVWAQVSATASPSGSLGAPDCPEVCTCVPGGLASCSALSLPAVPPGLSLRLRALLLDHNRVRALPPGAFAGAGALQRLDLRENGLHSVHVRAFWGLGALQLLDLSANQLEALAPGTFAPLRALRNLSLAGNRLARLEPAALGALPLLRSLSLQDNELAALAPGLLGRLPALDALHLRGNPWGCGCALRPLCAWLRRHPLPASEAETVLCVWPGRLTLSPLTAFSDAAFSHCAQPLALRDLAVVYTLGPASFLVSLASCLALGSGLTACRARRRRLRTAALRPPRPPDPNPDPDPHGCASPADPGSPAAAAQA

Consider `CC(=O)c1sc(SCc2ccc(Cl)cc2)c2c1CC(C)(C)CC2=O`, for which the log fold change Tl+ flux in the assay on F380Y was -0.0184 (inactive); in the assay with F380Y/beta1, 0.0319 (inactive); with F380Y/beta2Delta, 0.0184 (inactive); in the assay with F380Y/beta4, -0.123 (active); in assay [1] it was -0.0796 (inactive); with R275C it was 0.014 (inactive). Also, the log fold change Tl+ flux with R275C/beta1 is -0.034 (inactive); with R275C/beta2Delta, -0.0422 (inactive); in the assay with R275C/beta4 it was 0.00684 (inactive); in the assay with R275C/Slo1WT/beta2, 0.00246 (inactive).
`N#Cc1c(F)cccc1NC1CCN(Cc2ccccc2)CC1`: the log fold change Tl+ flux in the assay on F380Y was -0.0529 (inactive); with F380Y/beta1, -0.0783 (inactive); in the assay on F380Y/beta2Delta, -0.0626 (inactive); with F380Y/beta4, -0.103 (active); in assay [1], -0.0887 (inactive); in the assay with R275C, -0.0649 (inactive). The log fold change Tl+ flux in the assay with R275C/beta1 is -0.0261 (inactive); in the assay with R275C/beta2Delta, -0.0118 (inactive); in the assay on R275C/beta4, -0.0356 (inactive); in the assay with R275C/Slo1WT/beta2 it was -0.0644 (inactive).
Take `Cc1nn(-c2ccccc2)nc1CNC(=O)COc1ccccc1`: the log fold change Tl+ flux in the assay on F380Y is -0.0388 (inactive); in the assay on F380Y/beta1 it was -0.0688 (inactive); in the assay on F380Y/beta2Delta it was -0.0499 (inactive); in the assay on F380Y/beta4, -0.0891 (inactive); in assay [1] it was -0.0325 (inactive); in the assay on R275C, -0.00552 (inactive). The log fold change Tl+ flux in the assay with R275C/beta1 was -0.0187 (inactive); in the assay with R275C/beta2Delta it was 0.0169 (inactive); in the assay with R275C/beta4, -0.0424 (inactive); in the assay with R275C/Slo1WT/beta2 it was 0.0189 (inactive).
Regarding `COC(OC)c1ccc(C#N)c(SC)n1`, the log fold change Tl+ flux in the assay with F380Y is 0.0176 (inactive); in the assay with F380Y/beta1, -0.0051 (inactive); in the assay on F380Y/beta2Delta, 0.00992 (inactive); in the assay with F380Y/beta4, 0.0407 (inactive); in [1], -0.00294 (inactive); in the assay on R275C it was -0.0258 (inactive). The log fold change Tl+ flux in the assay with R275C/beta1 was -0.00195 (inactive); in the assay on R275C/beta2Delta it was 0.0434 (inactive); with R275C/beta4 it was -0.0479 (inactive); with R275C/Slo1WT/beta2, -0.0163 (inactive).
As for `CCCCN1CCCC1CNC(=O)c1cc(C#N)c2ccccc2c1OC` (stereo unspecified), the parasite load remaining in [2] was 35.8% (inactive). In addition, in assay [2], the viability came out at 66.3%. Besides, the fluorescence ratio was 0.93 (inactive) in assay [3] and 0.91 (inactive) in assay [6]. Besides, the inhibition in assay [4] is -0.22% (inactive); in [5], 2.76% (inactive). Further, in assay [7], the mean signal was 308 (inactive). The fold change was 0.818 (inactive) and 0.935 (inactive) in [8] (stronger effect = lower value, cell number ratio, induced over uninduced); 0.846 and 1.44 in [8] (measured here: relative caspase fold change +Dox/-Dox). Moreover, the cell count was 8480 and 8490 in [8] (measured here: total cells with miR-34 induction, stronger effect = lower value); 10400 and 9080 in [8] (measured here: total cells without miR-34 induction). For the same compound, the log fold change Tl+ flux in the assay on F380Y is -0.12 (active); in the assay on F380Y/beta1 it was -0.109 (active); in the assay with F380Y/beta2Delta it was -0.243 (active); in the assay on F380Y/beta4, -0.221 (active); in assay [1], -0.0355 (inactive); in the assay on R275C, -0.0841 (inactive). In addition, the log fold change Tl+ flux in the assay with R275C/beta1 was -0.0222 (inactive); in the assay on R275C/beta2Delta it was -0.085 (inactive); in the assay with R275C/beta4, -0.0283 (inactive); in the assay on R275C/Slo1WT/beta2, -0.00509 (inactive).
